Experimental data from PubChem BioAssay AID1159580 (chemical genetic matrix, 2015).
Several values for one entry are separate records, joined by “and”; a condition that tells them apart may be missing. Equal entries are not always repeated. About 2,000 (36%) of roughly 5,500 compounds were called active. Inconclusive results (about 18%) are left out. No stated cut-off is given here; in the data, active means normalized growth mostly below about 0.91 (no sharp cut-off); inconclusive means no clear call, values can overlap the other calls; inactive means mostly above about 0.92. Some of the results follow.

Assay: chemical genetic growth profiling, strain panel (AID 1159580);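 further: tested at 20 µM; growth read once vehicle control cultures reached saturation at 30 °C; 1 = growth at the plate median or of vehicle wells; lower values mean less growth of the strain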
Conditions: S. cerevisiae deletion strains, growth OD

Measured: normalized growth

CCN(CC)C(C)CN1c2ccccc2Sc2ccccc21 (configuration not stated)
active: locus YAL021C, strain ccr4, hits give low values 0.399 | locus YAL026C, strain drs2, hits give low values 0.77 | locus YBL061C, strain skt5, hits give low values 0.909 | locus YBR023C, strain chs3, hits give low values 0.889 | locus YBR279W, strain paf1, hits give low values 0.896 | locus YDR159W, strain sac3, hits give low values 0.775 | locus YDR195W, strain ref2 1.23 [resistant] | locus YDR388W, hits give low values 0.914 | locus YER016W, strain bim1, hits give low values 0.921 | locus YER155C, strain BEM2 (second series), hits give low values 0.751 | locus YGL173C, strain kem1, hits give low values 0.898 | locus YGL240W, strain doc1, hits give low values 0.799 | locus YGL253W, strain hxk2, hits give low values 0.907 | locus YGR252W, strain gcn5, hits give low values 0.72 | locus YHR027C, strain rpn1, hits give low values 0.796 | locus YHR142W, strain chs7, hits give low values 0.863 | locus YJL166W, strain qcr8, hits give low values 0.898 | locus YJL187C, strain SWE1, hits give low values 0.911
inactive: locus YAL013W, strain DEP1, hits give low values 0.983 | locus YAL030W, strain snc1, hits give low values 0.965 | locus YBR009C, strain hhf1, hits give low values 0.925 | locus YBR021W, strain FUR4, hits give low values 0.852 | locus YBR171W, strain sec66, hits give low values 0.998 | locus YBR229C, strain ROT2, hits give low values 0.982 | locus YBR231C, strain swc5, hits give low values 0.937 | locus YCL011C, strain gbp2, hits give low values 0.953 | locus YCL016C, strain dcc1, hits give low values 0.923 | locus YCL029C, strain bik1, hits give low values 0.933 | locus YCL061C, strain MRC1, hits give low values 0.932 | locus YCL069W, strain vba3, hits give low values 0.947 | locus YCR088W, strain abp1, hits give low values 0.986 | locus YDL005C, strain med2, hits give low values 1 | locus YDL035C, strain GPR1, hits give low values 0.917 | locus YDL040C, strain nat1, hits give low values 1 | locus YDL074C, strain BRE1, hits give low values 0.864 | locus YDL101C, strain DUN1, hits give low values 0.978 | locus YDL134C, strain PPH21, hits give low values 0.966 | locus YDL185W, strain tfp1, hits give low values 0.947 | locus YDL192W, strain arf1, hits give low values 0.97 | locus YDR001C, strain nth1, hits give low values 0.987 | locus YDR069C, strain doa4, hits give low values 0.973 | locus YDR101C, strain arx1, hits give low values 0.967 | locus YDR137W, strain rgp1, hits give low values 1.14 | locus YDR150W, strain NUM1, hits give low values 0.977 | locus YDR162C, strain NBP2, hits give low values 0.987 | locus YDR297W, strain sur2, hits give low values 0.939 | locus YDR318W, strain mcm21, hits give low values 0.926 | locus YDR334W, strain swr1, hits give low values 1.03 | locus YDR335W, strain msn5, hits give low values 0.959 | locus YDR392W, strain spt3, hits give low values 0.911 | locus YDR502C, strain sam2, hits give low values 0.954 | locus YEL003W, strain gim4, hits give low values 0.984 | locus YEL037C, strain rad23, hits give low values 0.984 | locus YEL061C, strain CIN8 (second series), hits give low values 0.992 | locus YEL061C, strain CIN8, hits give low values 0.991 | locus YER015W, strain faa2, hits give low values 0.937 | locus YER110C, hits give low values 0.956 | locus YER111C, strain swi4, hits give low values 0.987 | locus YER155C, strain BEM2, hits give low values 0.964 | locus YER167W, strain BCK2, hits give low values 0.909 | locus YFR010W, strain ubp6, hits give low values 0.914 | locus YGL078C, strain dbp3, hits give low values 0.98 | locus YGL086W, strain mad1, hits give low values 0.952 | locus YGL167C, strain pmr1, hits give low values 0.999 | locus YGL227W, strain vid30, hits give low values 0.995 | locus YGL248W, strain PDE1, hits give low values 0.957 | locus YGR078C, strain PAC10, hits give low values 0.905 | locus YGR135W, strain pre9, hits give low values 0.918 | locus YGR229C, strain SMI1, hits give low values 0.904 | locus YHR013C, strain ard1, hits give low values 0.972 | locus YHR030C, strain SLT2, hits give low values 0.976 and 1.03 | locus YHR079C, strain IRE1 (second series), hits give low values 0.935 | locus YHR079C, strain IRE1, hits give low values 1.06 | locus YHR094C, strain hxt1, hits give low values 0.95 | locus YHR129C, strain ARP1, hits give low values 0.986 | locus YHR200W, strain rpn10, hits give low values 0.95 | locus YIL066C, strain RNR3, hits give low values 0.97 | locus YIL073C, strain SPO22, hits give low values 0.767 | locus YIL125W, strain kgd1, hits give low values 0.98 | locus YIR030C, strain dcg1, hits give low values 0.953 | locus YJL092W, strain hpr5, hits give low values 0.954 | locus YJL095W, strain BCK1 (second series), hits give low values 0.946 | locus YJL095W, strain BCK1, hits give low values 0.861 and 1.02 | locus YJL115W, strain asf1, hits give low values 0.992 | locus YJL129C, strain trk1, hits give low values 1.04 | locus YJL134W, strain LCB3, hits give low values 0.986 | locus YJL154C, strain vps35, hits give low values 0.975 | locus YJL164C, strain tpk1, hits give low values 0.928 | locus YJL168C, strain set2, hits give low values 0.961 | locus YJL187C, strain SWE1 (second series), hits give low values 0.957 | locus YJR043C, strain POL32, hits give low values 0.903 | locus YJR066W, strain TOR1, hits give low values 0.872
